For the assay, the system named is V-C8 (BRCA2-deficient hamster cells). Briefly: normalised cell viability (fraction of plate median); higher = more viable cells (less toxic). As to conditions: 5 µM. In a few lines: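 Hamster V-C8 cells lacking BRCA2 and V-C8 cells with BRCA2 restored were seeded in 96-well plates. Library drugs (10 mM DMSO stocks) were added 24 h later at 5 μM in 100 μl medium, next to DMSO control wells, for 3 days (screen 1) or 6 days (screen 2). Cell viability was read by resazurin assay, median-plate normalised (modified robust per cent of sample), and triplicate wells were averaged.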

Data on 44 compounds can be found in the supplement of paper PMC6609913.

Structures are written as SMILES. Where a name gives a salt, the structure may show the parent alone. ± gives the standard deviation of the averaged measurements. The full ranking holds about 1,300 compounds; the median of “normalised cell viability” is about 1, and the lowest 2% start at about 0.14. The sample as a whole holds a higher share of the lowest values than the screen did.

For `CCc1cccc(CC)c1NC(=O)CN(CC(=O)O)CC(=O)O` [Etifenin], the normalised cell viability came out at 1.07 ± 0.047 (treatment time: 3 days) and 1.04 ± 0.043 (treatment time: 6 days).
Taken in the same sequence, the figures for `CN[C@@H]1[C@@H](O)[C@@H](O[C@@H]2[C@@H](O)[C@H](O[C@H]3OC(CN)=CC[C@H]3N)[C@@H](N)C[C@H]2N)OC[C@]1(C)O` [Sisomicin sulfate] were 0.157 ± 0.0072 and 0.145 ± 0.0056.
The corresponding values for `c1ccc(CC2=NCCN2)cc1` [Tolazoline hydrochloride] are 1 ± 0.025 and 0.98 ± 0.038.
For `CN1CCN(C(c2ccccc2)c2ccc(Cl)cc2)CC1` (stereo not drawn) [Chlorcyclizine hydrochloride], the normalised cell viability is, setting by setting: (treatment time: 3 days) 0.947 ± 0.019; (treatment time: 6 days) 0.979 ± 0.073.
With `Nc1ccn([C@@H]2CS[C@H](CO)O2)c(=O)n1` [Lamivudine], the normalised cell viability by setting is: (treatment time: 3 days) 0.147 ± 0.0082; (treatment time: 6 days) 0.139 ± 0.012.
Taken in the same sequence, the figures for `C=CCOC(Cn1ccnc1)c1ccc(Cl)cc1Cl` (stereo not drawn) [Enilconazole] were 0.93 ± 0.04 and 0.943 ± 0.015.
Taken in the same sequence, the figures for `Nc1ccn([C@@H]2O[C@H](CO)[C@@H](O)[C@@H]2O)c(=O)n1` [Cytarabine] were 0.206 ± 0.0091 and 0.196 ± 0.022.
On to `Cc1cc(C2CCCCC2)n(O)c(=O)c1` [Ciclopirox ethanolamine], for which the normalised cell viability came out at 0.207 ± 0.012 (treatment time: 3 days) and 0.23 ± 0.015 (treatment time: 6 days).
`CC(C)NCC(O)COc1ccc(CCOCC2CC2)cc1` (stereo not drawn) [Betaxolol hydrochloride] showed a normalised cell viability (treatment time: 3 days) of 0.1577 ± 0.00096 and a normalised cell viability (treatment time: 6 days) of 0.136 ± 0.014.
Taken in the same sequence, the figures for `Clc1ccc(C(Cn2ccnc2)OCc2csc3c(Cl)cccc23)c(Cl)c1` (stereo not drawn) [Sertaconazole nitrate] were 0.737 ± 0.18 and 0.821 ± 0.12.
The corresponding values for `COC(=O)C1=C(C)NC(C)=C(C(=O)OCC(C)C)C1c1ccccc1[N+](=O)[O-]` (stereo not drawn) [Nisoldipine] are 0.889 ± 0.059 and 0.894 ± 0.019.
The corresponding values for `O=C(O)CCNC(=O)c1ccc(/N=N/c2ccc(O)c(C(=O)O)c2)cc1` [Balsalazide Sodium] are 0.973 ± 0.027 and 0.953 ± 0.13.
For the compound `Cc1cc(NS(=O)(=O)c2ccc(N)cc2)no1` [Sulfamethoxazole], the normalised cell viability (treatment time: 3 days) was found to be 1.02 ± 0.028 and the normalised cell viability (treatment time: 6 days) worked out at 0.959 ± 0.076.
The corresponding values for `Nc1ccn([C@H]2CC[C@@H](CO)O2)c(=O)n1` [Zalcitabine] are 1.02 ± 0.059 and 1.04 ± 0.044.
Taken in the same sequence, the figures for `NC(=O)c1cnccn1` [Pyrazinamide] were 1.12 ± 0.057 and 1.05 ± 0.071.
Taken in the same sequence, the figures for `Clc1ccc(CO/N=C(\Cn2ccnc2)c2ccc(Cl)cc2Cl)c(Cl)c1` [Oxiconazole Nitrate] were 0.807 ± 0.043 and 0.898 ± 0.043.
Take `CCC(C)(CN(C)C)OC(=O)c1ccccc1` (stereo not drawn) [Amyleine hydrochloride]: the normalised cell viability (treatment time: 3 days) is 1.074 ± 0.0072 and the normalised cell viability (treatment time: 6 days) came to 1.02 ± 0.036.
`CSc1ccc2c(c1)N(CCC1CCCCN1C)c1ccccc1S2` (stereo not drawn) [Thioridazine hydrochloride]: the normalised cell viability is, setting by setting: (treatment time: 3 days) 0.121 ± 0.0035; (treatment time: 6 days) 0.0951 ± 0.0067.
`CO[C@H]1/C=C/O[C@@]2(C)Oc3c(C)c(O)c4c(c3C2=O)C2=NC3(CCN(CC(C)C)CC3)NC2=C(NC(=O)/C(C)=C\C=C\[C@H](C)[C@H](O)[C@@H](C)[C@@H](O)[C@@H](C)[C@H](OC(C)=O)[C@@H]1C)C4=O` [Rifabutin] yielded a normalised cell viability (treatment time: 3 days) of 0.973 ± 0.096 and a normalised cell viability (treatment time: 6 days) of 0.876 ± 0.032.
The corresponding values for `CC(C)/N=c1\cc2n(-c3ccc(Cl)cc3)c3ccccc3nc-2cc1Nc1ccc(Cl)cc1` [Clofazimine] are 0.148 ± 0.0016 and 0.133 ± 0.017.
Taken in the same sequence, the figures for `CNCCC=C1c2ccccc2C=Cc2ccccc21` [Norcyclobenzaprine] were 0.959 ± 0.045 and 0.835 ± 0.035.
The corresponding values for `CN1CCN(C2=Nc3ccccc3Oc3ccc(Cl)cc32)CC1` [Loxapine succinate] are 1.17 ± 0.063 and 1.15 ± 0.03.
Take `O=C1c2c(O)cccc2Cc2cccc(O)c21` [Anthralin]: the normalised cell viability by setting is: (treatment time: 3 days) 1.03 ± 0.019; (treatment time: 6 days) 1.003 ± 0.0083.
The corresponding values for `COc1cc2nc(N(C)CCCNC(=O)C3CCCO3)nc(N)c2cc1OC` (stereo not drawn) [Alfuzosin hydrochloride] are 0.987 ± 0.056 and 1.08 ± 0.08.
Taken in the same sequence, the figures for `Cc1c(N)c(=O)n(-c2ccccc2)n1C` [Ampyrone] were 1.01 ± 0.12 and 1.06 ± 0.055.
For the compound `Cc1cnc(C(=O)NCCc2ccc(S(=O)(=O)NC(=O)NC3CCCCC3)cc2)cn1` [Glipizide], the normalised cell viability (treatment time: 3 days) amounted to 1.093 ± 0.0089 and the normalised cell viability (treatment time: 6 days) turned out to be 1.13 ± 0.034.
In the case of `O=C1c2cccc(O)c2C(=O)c2c(O)cccc21` [1,8-Dihydroxyanthraquinone], the normalised cell viability reads like this: (treatment time: 3 days) 0.838 ± 0.065; (treatment time: 6 days) 0.78 ± 0.021.
On to `CN1CCCCC1CCN1c2ccccc2Sc2ccc([S+](C)[O-])cc21` (stereo not drawn) [Mesoridazine besylate], for which the normalised cell viability is 1.07 ± 0.07 (treatment time: 3 days) and 1.07 ± 0.017 (treatment time: 6 days).
Regarding `Nc1nc(=S)c2ncn([C@@H]3O[C@H](CO)[C@@H](O)[C@H]3O)c2[nH]1` [Thioguanosine], the normalised cell viability by setting is: (treatment time: 3 days) 0.307 ± 0.013; (treatment time: 6 days) 0.28 ± 0.017.
Turning to `CCC(Cc1c(I)cc(I)c(N)c1I)C(=O)O` (stereo not drawn) [Iopanoic acid], the normalised cell viability by setting is: (treatment time: 3 days) 0.999 ± 0.036; (treatment time: 6 days) 1.07 ± 0.033.
In turn, `CCSc1ccc2c(c1)N(CCCN1CCN(C)CC1)c1ccccc1S2` [Thiethylperazine dimalate] registered a normalised cell viability (treatment time: 3 days) of 0.932 ± 0.029 and a normalised cell viability (treatment time: 6 days) of 1.1 ± 0.35.
`CC1(C)[C@@H](OC(=O)CCC(=O)O)CC[C@]2(C)[C@H]3C(=O)C=C4[C@@H]5C[C@@](C)(C(=O)O)CC[C@]5(C)CC[C@@]4(C)[C@]3(C)CC[C@@H]12` [Carbenoxolone disodium salt]: the normalised cell viability is 1 ± 0.041 (treatment time: 3 days) and 1.15 ± 0.26 (treatment time: 6 days).
The corresponding values for `CC(=O)OCC(=O)[C@@]1(O)CC[C@H]2[C@@H]3CCC4=CC(=O)CC[C@]4(C)[C@@]3(F)[C@@H](O)C[C@@]21C` [Fludrocortisone acetate] are 0.957 ± 0.08 and 1.11 ± 0.041.
Taken in the same sequence, the figures for `O=C1CN(/N=C/c2ccc([N+](=O)[O-])o2)C(=O)N1` [Nitrofurantoin] were 0.937 ± 0.025 and 1.15 ± 0.29.
For `CC(NCCC(c1ccccc1)c1ccccc1)c1ccccc1` (stereo not drawn) [Fendiline hydrochloride], the normalised cell viability turned out to be 0.197 ± 0.018 (treatment time: 3 days) and 0.496 ± 0.16 (treatment time: 6 days).
For `Cc1cccc(N(C)C(=S)Oc2ccc3ccccc3c2)c1` [Tolnaftate], the normalised cell viability runs as follows: (treatment time: 3 days) 1 ± 0.041; (treatment time: 6 days) 0.983 ± 0.02.
As to `COC(=O)CCc1ccc(OCC(O)CNC(C)C)cc1` (stereo not drawn) [Esmolol hydrochloride], the normalised cell viability is 1.04 ± 0.077 (treatment time: 3 days) and 0.939 ± 0.08 (treatment time: 6 days).
Turning to `O=C1[C@H](CC[C@H](O)c2ccc(F)cc2)[C@@H](c2ccc(O)cc2)N1c1ccc(F)cc1` [Ezetimibe], the normalised cell viability by setting is: (treatment time: 3 days) 1.02 ± 0.093; (treatment time: 6 days) 1.03 ± 0.022.
The corresponding values for `CN(C)CCn1nnnc1SCC1=C(C(=O)O)N2C(=O)[C@@H](NC(=O)Cc3csc(N)n3)[C@H]2SC1` [Cefotiam hydrochloride] are 0.996 ± 0.028 and 1.12 ± 0.093.
Taken in the same sequence, the figures for `CC(C)NC[C@@H](O)COc1cccc2ccccc12` [(R)-Propranolol hydrochloride] were 0.914 ± 0.085 and 1.06 ± 0.085.
Taken in the same sequence, the figures for `CC(C)(O)c1ccccc1CC[C@@H](SCC1(CC(=O)O)CC1)c1cccc(/C=C/c2ccc3ccc(Cl)cc3n2)c1` [Montelukast] were 1.09 ± 0.11 and 1.1 ± 0.052.
`C#CCN[C@@H]1CCc2ccccc21` [Rasagiline]: the normalised cell viability was 1.08 ± 0.055 (treatment time: 3 days) and 1.06 ± 0.038 (treatment time: 6 days).
For the compound `CC(C)NCC(O)COc1ccc(COCCOC(C)C)cc1` (stereo not drawn) [Bisoprolol fumarate], the normalised cell viability was determined as 1.04 ± 0.044 (treatment time: 3 days) and 1.16 ± 0.049 (treatment time: 6 days).
In the case of `O=C1c2c(O)ccc(O)c2C(=O)c2c(NCCNCCO)ccc(NCCNCCO)c21` [Mitoxantrone dihydrochloride], the normalised cell viability came to 0.143 ± 0.0017 (treatment time: 3 days) and 0.116 ± 0.011 (treatment time: 6 days).
